Experiment [1] in a line: A CellTox Green Cytotoxicity Assay to monitor cytotoxicity in HEK293 cells - 40 hour (AID 1224871). Further: nearly all actives have a fitted effect of over 45% in size. Further: potency means the concentration at half of the fitted maximal effect. In short, it runs like this:
(§1)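 Read-out: fluorescence of a cell-impermeant cyanine dye staining DNA of dead cells, proportional to cytotoxicity. HEK293, 600 cells/well with reagent, compound (23 nL DMSO) added after 5 h; reads at 0, 8, 16, 24, 32, 40 h.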

Experiment [2] in a line: qHTS RealTime-Glo MT Cell Viability Assay in HEK293 cells - 16 hour (AID 1224872). Further: nearly all actives have a fitted effect of over 50% in size. Further: potency means the concentration at half of the fitted maximal effect. In short, it runs like this: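 HEK293 cells were seeded at 600 cells/well together with NanoLuc luciferase and cell-permeant prosubstrate, preincubated 5 h at 37 C/5% CO2, then given compound in DMSO by pintool. Luminescence from viable-cell prosubstrate reduction was read repeatedly over 40 h.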
Background: Quantitative high-throughput screening tests each substance at several concentrations.

Experiment [3] is described as follows: qHTS RealTime-Glo MT Cell Viability Assay in HepG2 cells - 8 hour (AID 1224873). Further: nearly all actives have a fitted effect of over 55% in size. Further: potency means the concentration at half of the fitted maximal effect. In short, it runs like this:
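Real-time viability: cells seeded at 600 per well together with NanoLuc and cell-permeant prosubstrate, compounds added after 5 h incubation. Luminescence tracked at 0, 8, 16, 24, 32 and 40 h of exposure.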

The nature of experiment [4]: qHTS RealTime-Glo MT Cell Viability Assay in HEK293 cells - 40 hour (AID 1224874). Further: nearly all actives have a fitted effect of over 50% in size. Further: potency means the concentration at half of the fitted maximal effect. The conditions noted are these: RealTime-Glo luminescence; max response: stronger effect = lower value. In short, it runs like this: (§2)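 Luminescence readout at each listed time point; HEK293, 600 cells/well, RealTime-Glo MT reagent added with cells; compounds pinned (23 nL in DMSO) after 5 h at 37 C; continuous culture at 37 C.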

A short description of experiment [5]: A CellTox Green Cytotoxicity Assay to monitor cytotoxicity in HEK293 cells - 24 hour (AID 1224875). Further: nearly all actives have a fitted effect of over 45% in size. Further: potency means the concentration at half of the fitted maximal effect. In short, it runs like this: as §1
Experiment [6] is described as follows: A CellTox Green Cytotoxicity Assay to monitor cytotoxicity in HepG2 cells - 16 hour (AID 1224876). Further: nearly all actives have a fitted effect of over 45% in size. Further: potency means the concentration at half of the fitted maximal effect. An outline of the steps: (§3)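 HepG2, 600 cells/well premixed w/ CellTox Green; 5 h settle, 37 C/5% CO2; pintool cpd add (DMSO); 37 C, 40 h; fluorescence read at 0, 8, 16, 24, 32, 40 h.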
Experiment [7] is described as follows: qHTS RealTime-Glo MT Cell Viability Assay in HepG2 cells - 32 hour (AID 1224877). Further: nearly all actives have a fitted effect of over 55% in size. Further: potency means the concentration at half of the fitted maximal effect. An outline of the steps: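 HepG2 cells were seeded at 600 cells/well together with NanoLuc luciferase and a cell-permeant prosubstrate, preincubated 5 h at 37 C/5% CO2, then pin-dosed with compounds in DMSO. Nonlytic luminescence from viable cells was read at each time point.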

Experiment [8] in a line: A CellTox Green Cytotoxicity Assay to monitor cytotoxicity in HepG2 cells - 24 hour (AID 1224878). Further: nearly all actives have a fitted effect of over 45% in size. Further: potency means the concentration at half of the fitted maximal effect. In short, it runs like this:
as §3

A short description of experiment [9]: A CellTox Green Cytotoxicity Assay to monitor cytotoxicity in HepG2 cells - 40 hour (AID 1224879). Further: nearly all actives have a fitted effect of over 40% in size. Further: potency means the concentration at half of the fitted maximal effect. An outline of the steps: as §3
Experiment [10] is described as follows: qHTS RealTime-Glo MT Cell Viability Assay in HEK293 cells - 0 hour (AID 1224880). In short, it runs like this: as §2

Structures are written as SMILES. Values joined by “and” are separate entries in the source; they are usually repeats but may differ in a detail not shown here. Equal entries are not always repeated. Results filed as inconclusive are left out. More than one record can exist for a structure, and the calls need not agree. Active and inactive are the calls of the source. The call rests on the fitted dose curve; in most records, active means well fitted curve in the direction sought with a large enough effect in the repeat runs; inconclusive means weak or mixed curves; inactive means no such curve, though single readings can be large; an effect the other way counts as inactive or inconclusive.
On the % scale 0 is the no-effect control and ±100 the full control effect.

Turning to `Cc1ncc(C[n+]2csc(CCO)c2C)c(N)n1`, the Potency entry in experiment [1], in experiment [2], in experiment [3], in experiment [5], in [6] and in experiment [7] was “inactive” each time. Also, the Potency entry in experiment [8] and in experiment [9] was “inactive” throughout. Besides, the max response in [4] was -4.98% (inactive). Further, the compound was classed as inactive in [10].
Turning to `CC(Cl)C(=O)O` (stereo not given), the Potency result in [1], in experiment [2], in experiment [3], in experiment [5], in [6] and in experiment [7] was “inactive” throughout. The Potency entry in experiment [8] and in [9] was “inactive” each time. In addition, the max response in experiment [4] is 19.1% (inactive). Also, the compound was called inactive in [10].
Take `COCc1cnc(C2=NC(C)(C(C)C)C(=O)N2)c(C(=O)O)c1` (stereo not given): the Potency result in experiment [1], in [2], in [3], in experiment [5], in experiment [6] and in [7] was “inactive” in each case. The Potency entry in [8] and in experiment [9] was “inactive” each time. The max response in [4] was 9.64% (inactive). The call in [10] was inactive.
Take `CCOP(=O)(SC(C)CC)N1CCSC1=O` (stereo not given): the Potency result in experiment [1], in [2], in [3], in [5], in experiment [6] and in [7] was “inactive” each time. Also, the Potency entry in [8] and in experiment [9] was “inactive” in each case. In addition, the max response in experiment [4] was 15% (inactive). The compound was classed as inactive in [10].
With `Nc1cc(Cl)cc(C(=O)O)c1Cl`, the Potency entry in [1], in experiment [2], in experiment [3], in [5], in experiment [6] and in experiment [7] was “inactive” in each case. For the same compound, the Potency entry in experiment [8] and in experiment [9] was “inactive” each time. Besides, in [4], the max response is 1.89% (inactive) and 6.4% (inactive). Further, the outcome in [10] was inactive.
As for `N#CC(C#N)=C(C#N)C#N`, the Potency entry in experiment [1], in experiment [2], in experiment [3], in experiment [5], in experiment [6] and in experiment [7] was “inactive” throughout. Besides, the Potency result in experiment [8] and in experiment [9] was “inactive” each time. Moreover, in experiment [4], the max response is 20.6% (inactive). Moreover, the outcome in experiment [10] was inactive.
Regarding `CCC(C)(C)O`, the Potency entry in experiment [1], in experiment [2], in [3], in experiment [5], in experiment [6] and in experiment [7] was “inactive” in each case. Also, the Potency entry in [8] and in [9] was “inactive” each time. In addition, in [4], the max response was 6.83% (inactive). In [10], the outcome was inactive.
Regarding `CN[C@@H](C)[C@H](O)c1ccccc1`, the Potency result in experiment [1], in experiment [2], in [3], in [5], in [6] and in experiment [7] was “inactive” in each case. In addition, the Potency entry in experiment [8] and in experiment [9] was “inactive” in each case. The max response in experiment [4] is 1.2% (inactive). Besides, the compound was called inactive in [10].
Regarding `CC[N+]1(C)CCCC(OC(=O)C(O)(c2ccccc2)c2ccccc2)C1` (stereo not given), the Potency result in experiment [1], in [2], in experiment [3], in experiment [5], in experiment [6] and in experiment [7] was “inactive” in each case. The Potency entry in experiment [8] and in experiment [9] was “inactive” in each case. Moreover, the max response in experiment [4] is 1.3% (inactive). In experiment [10], the compound was called inactive.
Regarding `FC(Cl)(Cl)C(F)(Cl)Cl`, the Potency result in experiment [1], in experiment [2], in [3], in experiment [5], in experiment [6] and in [7] was “inactive” in each case. Further, the Potency result in experiment [8] and in experiment [9] was “inactive” in each case. Also, in [4], the max response was -10.6% (inactive). Further, in experiment [10], the compound was called inactive.
As for `CC(Oc1cccc(Cl)c1)C(=O)O` (stereo not given), the Potency result in experiment [1], in experiment [2], in experiment [3], in experiment [5], in experiment [6] and in experiment [7] was “inactive” throughout. Moreover, the Potency result in experiment [8] is “inactive”. In addition, the max response in experiment [4] is 9.01% (inactive). For the same compound, the compound was classed as inactive in experiment [10].
On to `CCCN(CCOc1c(Cl)cc(Cl)cc1Cl)C(=O)n1ccnc1`, for which the Potency entry in experiment [1], in experiment [3], in experiment [5], in experiment [6], in experiment [7] and in experiment [8] was “inactive” in each case. Moreover, the Potency in experiment [2] was 22.3 µM (active) and 27.5 µM (active); in [4], 19.9 µM (active) and 27.5 µM (active). In experiment [10], the result was inactive.
In the case of `C[C@H]1O[C@H](OC2[C@@H](O)[C@@H](O)C(O)[C@H](O)[C@H]2O)[C@@H](N)C[C@@H]1N=C(N)C(=O)O` (stereo not given in full), the Potency entry in [1], in [2], in [3], in [5], in experiment [6] and in [7] was “inactive” each time. For the same compound, the Potency entry in [9] was “inactive”. Moreover, in [4], the max response is 5.07% (inactive). The compound was called inactive in [10].
Take `O=C(O)C(F)(F)C(F)(F)C(F)(F)C(F)(F)C(F)(F)F`: the Potency result in [1], in experiment [2], in experiment [3], in experiment [5], in experiment [6] and in experiment [7] was “inactive” each time. Moreover, in experiment [8], the Potency result was “inactive”. Further, the max response in experiment [4] was -1.16% (inactive). Further, the outcome in [10] was inactive.
For the compound `CC(=O)OC(c1ccccc1)C(Cl)(Cl)Cl` (stereo not given), the Potency was 19.5 µM (active) in experiment [1], 19.5 µM (active) in experiment [5], 21.9 µM (active) in experiment [6] and 21.9 µM (active) in [8]. Further, the Potency result in [2], in [3] and in experiment [7] was “inactive” throughout. In addition, in [4], the max response is -15.9% (inactive). In experiment [10], the compound was classed as inactive.
On to `O=C(O)CCCOc1ccc(Cl)cc1Cl`, for which the Potency entry in experiment [1], in experiment [2], in experiment [3], in experiment [5], in [6] and in experiment [7] was “inactive” throughout. The Potency result in [9] was “inactive”. Further, in [4], the max response is 28.1% (inactive) and -0.413% (inactive). In experiment [10], the call was inactive.
Turning to `CC(C)CCCCCCCOC(=O)c1ccccc1C(=O)OCCCCCCCC(C)C`, the Potency result in [1], in experiment [2], in experiment [3], in [5], in experiment [6] and in experiment [7] was “inactive” in each case. Moreover, the Potency entry in experiment [9] was “inactive”. Moreover, in experiment [4], the max response is 11.2% (inactive). The outcome in experiment [10] was inactive.
For `O=C(O)c1cc(I)cc(I)c1I`, the Potency result in experiment [1], in experiment [2], in experiment [3], in [5], in experiment [6] and in experiment [7] was “inactive” throughout. Further, the Potency result in [9] was “inactive”. Also, the max response in experiment [4] was -4.51% (inactive).
For `C[CH2][Hg][S]c1ccccc1C(=O)O`, the Potency in experiment [1] was 6.92 µM (active) and 4.77 µM (active); in experiment [2], 1.23 µM (active) and 2.13 µM (active); in experiment [3] it was 3.47 µM (active) and 2.13 µM (active); in experiment [4], 871 nM (active) and 952 nM (active); in [5], 7.76 µM (active) and 5.35 µM (active); in experiment [6], 3.89 µM (active) and 2.39 µM (active). The Potency was 2.19 µM (active) and 2.13 µM (active) in experiment [7]; 1.95 µM (active) and 2.13 µM (active) in [9]. In addition, in [10], the result was inactive.
With `CCC[N+](CCC)(CCC)CCC`, the Potency result in experiment [1], in experiment [2], in [3], in experiment [5], in [6] and in experiment [7] was “inactive” throughout. For the same compound, the Potency entry in experiment [9] was “inactive”. The max response in experiment [4] is 6.01% (inactive). Further, the result in experiment [10] was inactive.
In the case of `CC(C)(C)c1ccc(CCOc2ncnc3ccccc23)cc1`, the Potency entry in experiment [1], in [2], in experiment [3], in experiment [5], in [6] and in experiment [7] was “inactive” each time. In experiment [4], the max response is 3.46% (inactive). For the same compound, the call in [10] was inactive.
Take `CC(CC(C(N)=O)(c1ccccc1)c1ccccc1)N(C)C` (stereo not given): the Potency result in [1], in experiment [2], in experiment [3], in experiment [5], in [6] and in experiment [7] was “inactive” throughout. In experiment [9], the Potency result is “inactive”. Also, the max response in experiment [4] is 3.65% (inactive). In addition, the outcome in [10] was inactive.
As for `c1ccc2c(c1)-c1cccc3cccc-2c13`, the Potency result in experiment [1] is “inactive and 43.6 µM (active)”. Further, the Potency entry in [2], in experiment [3], in [5], in experiment [6], in experiment [7] and in experiment [8] was “inactive” throughout. For the same compound, in experiment [4], the max response was -7% (inactive) and -12.1% (inactive). Also, in experiment [10], the outcome was inactive.

These data come from PubChem BioAssay (Tox21).
